How the values were obtained:
[1] = system: Vero E6 infected with SARS-CoV-2; assay: morphology score (similarity to uninfected cells); higher = more like uninfected cells; settings: 24 h
[2] = system: Vero E6 infected with SARS-CoV-2; assay: SARS-CoV-2 infection rate relative to infected DMSO; higher = more infection, active = 60 or less; settings: 24 h

| SMILES | morphology score [1] | SARS-CoV-2 infection rate [2] |
| --- | --- | --- |
| O=C(O)c1c(Cl)c(Cl)c(Cl)c(Cl)c1-c1c2cc(I)c(=O)c(I)c-2oc2c(I)c(O)c(I)cc12 [rose-bengal] (0.833333 µM) | 0.318 | 98.2% (inactive) |
| O=C(NCC(=O)N1CC[C@H](N[C@H]2CC[C@@](O)(c3ccc(-c4ncccn4)cn3)CC2)C1)c1cccc(C(F)(F)F)c1 (10 µM) | 0.0269 | 106% (inactive) |
| CC(C)(C)c1ccc(-c2nc3ccccc3[nH]2)cc1 (10 µM) | 0.557 | 64% (inactive) |
| Oc1ccc(Cl)c2cccnc12 [cloxyquin] (10 µM) | -0.13 | 109% (inactive) |
| O=C1Nc2cc(Cl)c(Cl)cc2N2CCNC[C@H]12 (10 µM) | 0.179 | 108% (inactive) |
| Cc1cccc(CN2CCN(C(c3ccccc3)c3ccc(Cl)cc3)CC2)c1 (stereo not given) [meclizine] (10 µM) | 0.0755 | 108% (inactive) |
| CCN(CC)C(C)C(=O)c1ccccc1 (stereo not given) [amfepramone] (10 µM) | 0.016 | 116% (inactive) |
| CC1CNc2c(cccc2S(=O)(=O)N[C@@H](CCCNC(=N)N)C(=O)N2CC[C@@H](C)C[C@@H]2C(=O)O)C1 (mixture of isomers) [argatroban] (10 µM) | -0.0153 | 115% (inactive) |
| CC(C)[C@@H]1CC[C@@H](C)C[C@H]1O [levomenthol] (10 µM) | -0.181 | 108% (inactive) |
| Cc1cccc(-c2n[nH]cc2-c2ccc(F)c(-c3cnn(CCO)c3)c2)n1 (10 µM) | 0.148 | 104% (inactive) |
| O=P1(N(CCCl)CCCl)NCCCO1 (stereo not given) [cyclophosphamide] (10 µM) | 0.0658 | 97.5% (inactive) |
| Nc1ncnc2c1c(COc1cccc(Cl)c1)nn2C1CCOCC1 (10 µM) | 0.00558 | 104% (inactive) |
| CC(C(=O)O)c1ccc2c(c1)[nH]c1ccc(Cl)cc12 (stereo not given) [carprofen] (10 µM) | -0.0165 | 108% (inactive) |
| CC(C)(OCc1nn(Cc2ccccc2)c2ccccc12)C(=O)O [bindarit] (10 µM) | 0.132 | 112% (inactive) |
| Cn1cnnc1Sc1c([N+](=O)[O-])ncn1C (10 µM) | 0.299 | 87% (inactive) |
| COc1ccccc1OCC(O)CO (stereo not given) [guaifenesin] (10 µM) | -0.044 | 112% (inactive) |
| CCOc1ccccc1C(N)=O [ethenzamide] (10 µM) | -0.0139 | 118% (inactive) |
| O=c1[nH]c(=O)n([C@H]2C[C@H](O)[C@@H](CO)O2)cc1Br [broxuridine] (0.833333 µM) | 0.0347 | 108% (inactive) |
| Cc1ccc2nc(N)[nH]c(=O)c2c1Sc1ccncc1 [nolatrexed] (10 µM) | -0.166 | 108% (inactive) |
| CCC1(CC)C(=O)NC(=O)N(C)C1=O [metharbital] (10 µM) | 0.221 | 91.5% (inactive) |
| O=C(CCCCCCC(=O)Nc1ccccc1)NO [vorinostat] (0.833333 µM) | 0.00344 | 118% (inactive) |
| CC1(C)Oc2ccc(C#N)cc2[C@H](N(Cc2ncc[nH]2)c2ccc(Cl)cc2)[C@H]1O (10 µM) | 0.455 | 81% (inactive) |
| CC(=O)N(CC(O)CN(C(C)=O)c1c(I)c(C(=O)NCC(O)CO)c(I)c(C(=O)NCC(O)CO)c1I)c1c(I)c(C(=O)NCC(O)CO)c(I)c(C(=O)NCC(O)CO)c1I (stereo not given) [iodixanol] (10 µM) | -0.0966 | 114% (inactive) |
| COc1ccccc1N1CCN(CCCCN2C(=O)c3ccccc3C2=O)CC1 (10 µM) | 0.185 | 99% (inactive) |
| CC12CCC(C(Br)C1=O)C2(C)C (stereo not given) [3-bromocamphor] (10 µM) | -0.0927 | 106% (inactive) |
| O=S(=O)(c1ccccc1)N(CC(F)(F)F)c1ccc(C(O)(C(F)(F)F)C(F)(F)F)cc1 (10 µM) | 0.0275 | 104% (inactive) |
| CC(C)(C(=O)O)c1ccc(C(O)CCCN2CCC(C(O)(c3ccccc3)c3ccccc3)CC2)cc1 (stereo not given) [fexofenadine] (10 µM) | -0.361 | 122% (inactive) |
| CC/C(=C(/c1ccc(/C=C/C(=O)O)cc1)c1ccc2[nH]ncc2c1)c1ccc(F)cc1Cl (10 µM) | 0.0792 | 103% (inactive) |
| CC(=O)Oc1cc(C(F)(F)F)ccc1C(=O)O [triflusal] (10 µM) | 0.126 | 102% (inactive) |
| O=C(COc1ccc(C(=O)c2ccccc2)cc1)NC1CCN(Cc2ccccc2)CC1 [adiporon] (10 µM) | 0.0636 | 106% (inactive) |

Reference: the supplement of paper PMC13380429
